Screens: PubChem, several laboratories
LMP1 NFkB inh: EBV LMP1-driven NF-kappaB luciferase reporter inhibitors, primary screen, cell-based, luminescence, single point; LMP1-induced NF-kappaB luciferase reporter cells; inhibition, % at 12.5 µM; actives 0.69% (n = 350,000); AID 504558, 2011; in the data active means inhibition above about 41%; inconclusive means no clear call, values can overlap the other calls
HIF-2a inh: HIF-2a reporter inhibitors, primary screen, luminescence, 786-0 RCC cells; 786-0 RCC cells HIF-2a reporter, luciferase luminescence, overnight; inhibition, % at 18.8 µM; actives 0.72% (n = 360,000);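 active means inhibition of the luminescence signal of 40% or more relative to plate controls, in a single-dose primary screen at 18.75 µM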
TWEAK Fn14 block: inhibitors of TWEAK-Fn14 signaling, primary screen, luciferase reporter cells, uHTS; TWEAK-stimulated Fn14 reporter cells, luciferase luminescence, 8 h; inhibition, % at 10 µM; actives 2% (n = 360,000); AID 1159606, 2016; in the data active means inhibition above about 50%
MITF TRPM1 inh: inhibitors of MITF-dependent TRPM1 promoter reporter, primary screen, cell-based, SK-MEL-5, single point, luciferase; SK-MEL-5 TRPM1 promoter luciferase, 24 h; actives 0.83% (n = 330,000); inhibition, % at 12.5 µM;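 active means mean inhibition across replicates of 60% or more, whatever share of single replicates reaches that level; inconclusive means some that reach 60%, reason not given; inactive means mean inhibition across replicates below 60%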
TROY NFkB inh: inhibitors of TROY-driven NF-kB signaling, primary screen, Q293 LMP1-TROYcd cells, NF-kB luciferase, uHTS; inhibition, % at 10 µM; Q293 LMP1-TROYcd NF-kB luciferase reporter, 4 h; actives 0.98% (n = 360,000);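 active means compounds whose plate-normalised and pattern-corrected inhibition of the luciferase reporter signal at the single screening dose is 50% or more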
Shn3 inh set2: reduction of Shn3 3'UTR firefly luciferase signal, primary screen, Schnurri-3 inhibitor project, cell-based, Clone20 osteoblasts, set 2; Clone20 osteoblast Shn3 3'UTR firefly luciferase, 24 h; inhibition, % at 12.5 µM; actives 0.52% (n = 360,000); AID 588674, 2011;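 active means mean inhibition of at least 75% with every replicate also reaching 75%; inconclusive means mean inhibition at least 75% but some replicate below; inactive means mean inhibition below 75%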
Of the large screens only hits and unclear results are named; the others gave an inactive call. The list is not random: actives were taken first. Their share in the collection is about 3.4%.

COc1ccc(-n2c(-c3ccc(Br)cc3)c[n+]3c2CCc2ccccc2-3)cc1	MITF TRPM1 inh 97.5, Shn3 inh set2 inconclusive
O=C(CCCCl)Nc1nc(-c2ccc3c(c2)OCCO3)cs1	TWEAK Fn14 block 51
O=C(CCN1C(=O)/C(=C/c2ccccc2F)SC1=S)NCCCN1CCOCC1	TWEAK Fn14 block 50
Cn1c(=O)c2cc(NC(=O)NCc3ccc(Cl)cc3Cl)ccc2n1Cc1ccc(F)cc1	none (no result: LMP1 NFkB inh, MITF TRPM1 inh)
CC(=O)c1c(C)[nH]c(C(=O)OCC(=O)Nc2ccc(Cl)cc2[N+](=O)[O-])c1C	TWEAK Fn14 block 64, Shn3 inh set2 92
C=CCn1c(CSCc2ccc(Cl)cc2)nnc1SCC(=O)NCc1ccccc1	none
COC(=O)COc1ccc(S(=O)(=O)Nc2ccc3c(c2)OCCO3)cc1Cl	none
Cc1cc2nc(NCCCO)n(CC(=O)c3cc(C(C)(C)C)c(O)c(C(C)(C)C)c3)c2cc1C	TWEAK Fn14 block 61.5
CCCCOC(=O)c1[nH]c2c(c1C)C(=O)CC(c1cc(OC)c(OC)c(OC)c1)C2 (centres undefined)	TWEAK Fn14 block 73, Shn3 inh set2 82 (no result: MITF TRPM1 inh)
CCSC(=O)N1c2ccc(OC)cc2C=CC1C#N (centres undefined)	none
COc1ccc(Cl)cc1NS(=O)(=O)c1cccc(C(=O)NCCCN2CCCC2=O)c1	none
CC(=O)NNc1ncnc2c1cnn2-c1ccc(C)c(C)c1	TWEAK Fn14 block 66, TROY NFkB inh 54
CCCCN(C(=O)COC(=O)C1(c2ccccc2)CC1)c1c(N)n(CCC)c(=O)[nH]c1=O	none (no result: MITF TRPM1 inh)
COc1ccc(/C=C/C(=O)OCC(=O)Nc2ccc(C)cc2)cc1S(=O)(=O)N1CCOCC1	none
CCN(CC(=O)NC1CCS(=O)(=O)C1)c1ccc([N+](=O)[O-])cc1C#N (centres undefined)	none
CC(C)C[C@H]1CNC(=S)N1C[C@H]1CCCN1C[C@H](Cc1ccc(O)cc1)N1C[C@H](Cc2ccc(O)cc2)N(CC2CCCCCC2)C1=S	TWEAK Fn14 block 60 (no result: LMP1 NFkB inh, MITF TRPM1 inh)
Cc1cc(N2CCN(C)CC2)nc2ccc(NC(=S)NCCCN3CCc4ccccc4C3)cc12	none
N/C(=N\OC(=O)c1ccccc1)C(Cc1ccccc1)C(=O)NOC(=O)c1ccccc1 (centres undefined)	MITF TRPM1 inh 61.6
COc1cccc2c1-c1c(O)cccc1C2=O	none
CSCCC(NC(=O)c1ccccc1Cl)C(=O)NNC(=O)c1ccncc1 (centres undefined)	none
CCc1nc2ccc(C(=O)N3CCN(C(=O)c4ccco4)CC3)cn2c1N(C)C(=O)Nc1ccccc1OC	none (no result: LMP1 NFkB inh, MITF TRPM1 inh)
N#CCSc1nccc(-c2cc(Cl)sc2Cl)n1	none
CC(=O)O/N=C/c1c(C)c(C=O)n2ccccc12	none
CC(C)c1ccc2c(c1)CCC1C(C)(CN)CCCC21C (centres undefined)	MITF TRPM1 inh 98
CC(=O)Nc1ccc(NC2=CC(=O)c3ccccc3C2=O)cc1	none
CCCc1nnc(SCC(=O)Nc2ccc(OCC)cc2)n1N	TWEAK Fn14 block 100
Cc1nc(C)c(-c2csc(Nc3ccccn3)n2)s1	TWEAK Fn14 block 55.0
CCCCCCC[N+](CC)(CC)CCCCc1ccc(Cl)cc1	MITF TRPM1 inh 76, Shn3 inh set2 inconclusive
COc1cc(C=NO)nc(-c2ccccn2)c1	LMP1 NFkB inh 57.1, MITF TRPM1 inh 79.2, Shn3 inh set2 93.0
COc1cc(/C=N/NC(=S)Nc2cccc(C(=O)O)c2)ccc1O	LMP1 NFkB inh 73.9, HIF-2a inh 43.3
CCCN(Cc1nnc(-c2cccs2)o1)C(=O)CN1C(=O)NC2(CCCCC2)C1=O	none
Cc1ccc(N)cc1NC(=O)CN1CCOCC1	none
O=C(O)/C=C/c1ccc2ccccc2n1	LMP1 NFkB inh 76
COc1ccccc1C1c2ccc3ccccc3c2Oc2ncn(CCCO)c(=N)c21 (centres undefined)	MITF TRPM1 inh 61.6
CC(Nc1ccc2c(c1)OCCO2)C(=O)Nc1ccc2c(c1)OCO2 (centres undefined)	TWEAK Fn14 block 59, TROY NFkB inh 50
CCN1C(=O)N[C@@H](CCc2ccccc2)[C@H](C(C)=O)[C@H]1C	LMP1 NFkB inh 58
Cc1ccc(CC(NC(=O)c2ccc(C)cc2)C(=O)O)cc1 (centres undefined)	none
CNCc1sccc1C	none
CCOc1ccc(-c2nc(CSCC(=O)NC3CC3)c(C)o2)cc1	none
O=C(CS(=O)c1ccc(C(F)(F)F)cc1[N+](=O)[O-])Oc1ccccc1 (centres undefined)	MITF TRPM1 inh 87.5
Cc1cccc(Nc2nc(-c3c(C)nc4ccccn34)cs2)c1	TWEAK Fn14 block 66
Nc1nc(-c2ccccc2)c(-c2ccccc2)o1	none
O=C1C=CC(=O)N1c1ccccn1	none
CCN1CCC(O)(/C=C/c2ccc(C(C)C)cc2)C(C(=O)/C=C/c2ccc(C(C)C)cc2)C1 (centres undefined)	MITF TRPM1 inh 67
O=C1c2ccccc2C(c2nnnn2Cc2ccccc2)N1Cc1cccs1 (centres undefined)	none (no result: LMP1 NFkB inh, MITF TRPM1 inh, Shn3 inh set2)
Cc1ccc(NC(=O)NCC2CC2(Cl)Cl)cc1 (centres undefined)	none
COc1ccc(Nc2sc(C(=O)c3ccc(Cl)cc3)c(N)c2C(=O)Nc2ccccc2OC)cc1	none
O=C(CN1C(=O)C2CCCCC2C1=O)Nc1cc(C(F)(F)F)ccc1N1CCCC1 (centres undefined)	none
CCOC(=O)c1ccc(Oc2nc(SC)nc(N(C)C)n2)cc1	TWEAK Fn14 block 73.5 (no result: TROY NFkB inh)
CC(=O)Oc1ccc(C(=O)Nc2cccnc2)cc1	LMP1 NFkB inh 85.0
C(=N\Nc1nc2ccccc2[nH]1)/c1ccc2ncccc2c1	none
Cc1ccc(S(=O)(=O)CC2CSc3nc(N)cc(=O)n32)cc1 (centres undefined)	none
CCOC(=O)C1CCN(S(=O)(=O)c2ccc3[nH]c(=O)ccc3c2)CC1	none (no result: MITF TRPM1 inh)
CCOC(=O)C(=Cc1ccc(-n2ccnc2)cc1)C(=O)OCC	HIF-2a inh 92.8, TWEAK Fn14 block 95.9, TROY NFkB inh 63.8 (no result: MITF TRPM1 inh)
CC(=NNC(=S)SCc1ccccc1)c1ccccn1	Shn3 inh set2 inconclusive
COc1ccc(-n2ncc3c(NC(C)C)ncnc32)cc1	TWEAK Fn14 block 63.6
CC(=O)c1ccc2c(c1)N(Cc1ccc3ccccc3c1)C(=O)C(C)S2 (centres undefined)	none (no result: LMP1 NFkB inh, MITF TRPM1 inh)
O=C(Nc1nnc(SCC(=O)N2CCOCC2)s1)c1ccccc1	TWEAK Fn14 block 71.0, TROY NFkB inh 72.8
Cc1ccc(C(=O)N2c3ccccc3N(Cc3ccccc3)C(=O)C2(C)C)cc1	TWEAK Fn14 block 52.7
CCCN(CCC)c1ccc(/C=C/c2ccc3cc(OCC)ccc3n2)cc1	none
